Assay outcomes (PubChem)
TTR transcr act: activators of transthyretin transcription | SH-SY5Y TTR promoter Gaussia luciferase, luminescence; 100% = recombinant luciferase protein wells | activation, % at 16.7 µM | hit rate 1.3% among 92,000;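 active means activation above the mean of all tested compounds plus 3 SD, cut at about 9.5% in these data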;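 further: cells exposed to compounds for one day before reading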
HuH7 TTR inh: HuH7 TTR transcription inhibition, counter-screen | shares compounds with TTR transcr act | AID 1117279 | HuH7 TTR promoter-Gaussia luciferase reporter, luminescence | inhibition, % at 16.7 µM | hit rate 4% among 1,100;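 active means average inhibition above the solvent-only control wells' mean plus 3 SD, cut at about 15% in these data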;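 further: inhibitors lower well luminescence so higher value means more inhibition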
TTR up confirm: confirmation of human transthyretin transcription activators | 1,100 tested, under 10 active | activation, % at 16.7 µM | shares compounds with TTR transcr act | AID 1117280 | SHSY5Y TTR promoter Gaussia luciferase, luminescence; 100% = purified Lucia enzyme wells, no cells;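 active means mean activation above a set limit taken from the earlier primary screen, cut at about 11% in these data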
Numbers stand for hits; 0 = inactive. Shown is part of a subset that was picked to be rich in hits.

SMILES	TTR transcr act	others
O=C(CSc1ccc(Cl)cc1)Nc1cccc(-c2nc3ncccc3o2)c1	0
CCOCCCNS(=O)(=O)c1ccc(OC)c(Cl)c1Cl	12	HuH7 TTR inh=0;TTR up confirm=0
COc1ccc(/C=N/n2c(-c3n[nH]c4c3CCC4)n[nH]c2=S)c(OC)c1OC	0
O=C(NCCCc1ccccc1)[C@H](Cc1c[nH]c2ccccc12)NC1(C(=O)NCCc2c[nH]c3ccccc23)CCOCC1	0
COC(=O)c1[nH]c2cccc(OC)c2c1NC(=O)CCN1CCN(c2ccccc2F)CC1	0
C[C@@H]1CCN(C2CC2)S(=O)(=O)c2c(cccc2N2CC[C@@H](O)C2)O1	0
S=c1[nH]nc(-c2cc(-c3ccccc3)n[nH]2)n1/N=C/C=C/c1ccccc1	0
CCC[C@H]1[C@@H](NC(=O)C#Cc2ccccc2)CC[C@@]23CCCN2C(=O)CCC[C@@H]13	0
COCCNC(=O)C1(C)CCCN(C(=O)c2ccco2)C1 (centres undefined)	0
CCn1cc(Cl)c(C(=O)Nc2ccc(OC)c(OC)c2)n1	0
O=c1cc(O)c2sc(Nc3ccc(Cl)c(F)c3)nc2[nH]1	9.9	HuH7 TTR inh=17.0;TTR up confirm=0
C#CCNC(=O)C[C@H]1C[C@@]2(C(=O)OC)C(=C[C@H](C3CCCC3)O[C@@H]2C)N(Cc2ccco2)C1=O	0
COc1ccc(CN2C(=O)c3cccnc3C2=O)cc1S(=O)(=O)NCc1ccc(C)cc1	0
Cc1ccc(NC(=O)C2CCCCC2C(=O)O)cc1C (centres undefined)	0
CCN(C[C@H]1N[C@@](Cc2ccccc2)(C(=O)OC)[C@H]2C(=O)N(Cc3ccccc3)C(=O)[C@@H]12)C(=O)COC	0
COc1ccc(N(C(=O)CNC(=O)c2cccs2)C(C(=O)NC2CCCC2)c2ccncc2)cc1 (centres undefined)	0
Cn1c(=O)c2c(nc(CN3CCc4ccccc4C3)n2Cc2ccccc2F)n(C)c1=O	0
NC(=O)C1CCN(c2nnnn2-c2ccccc2)CC1	10	HuH7 TTR inh=0;TTR up confirm=0
CC(C)(C)c1ccc(CNc2nc(-c3ccccn3)nnc2-c2ccccc2)cc1	0
O=C(NCc1ccccn1)[C@@H]1CCCN1C(=O)[C@@H]1CCCN1C(=O)c1cccs1	0
Oc1ccccc1N1CCN(c2nnnn2-c2ccccc2)CC1	0
COc1ccc(CN2C(=O)[C@]3(NCCc4c3[nH]c3ccc(OC)cc43)c3cc(F)ccc32)cc1	0
CCn1cc(S(=O)(=O)NC2CCCCC2)cn1	0
CCC(=O)N1CCN(c2ccc(Cl)cc2NC(=O)Cc2ccc(Cl)cc2)CC1	0
CC(NCc1ccc(S(N)(=O)=O)cc1)C(=O)Nc1ccc([N+](=O)[O-])cc1Cl (centres undefined)	0
SMILES	TTR transcr act	others
Cc1ccc2nc(SCC(=O)NC3CC3)[nH]c2c1	0
Nc1nc(SCCO)[nH]c(=O)c1NC(=O)c1ccccc1F	20.0	HuH7 TTR inh=0;TTR up confirm=0
C#CCOCCOCCOCCNc1nc(N2CCN(C(=O)[C@H](CCCCN)n3cc([C@@H](N)C(C)CC)nn3)CC2)nc(N2CCN(C(=O)[C@H](CCCCN)n3cc([C@@H](N)C(C)CC)nn3)CC2)n1 (some centres undefined)	0
O=C(COc1ccccc1)N=C1SC2CS(=O)(=O)CC2N1c1ccccc1 (centres undefined)	0
CC1=NN(Cc2ccccc2)C(=O)C1	0
COc1ccc(CN2CCNC(=O)C2CC(=O)NC2CCCCCC2)c(F)c1 (centres undefined)	0
Cc1ccc(/C=C/C2=NN(Cc3ccc(Cl)c(Cl)c3)C(=O)CC2)cc1	13	HuH7 TTR inh=0;TTR up confirm=0
O=C(NC1CCN(Cc2ccccc2)CC1)c1ccccc1OCc1ccccc1	0
O=C(CCSCc1cccc(F)c1)NCCc1ccccc1	0
COc1ccc(NC(=S)N2CCN(C(=O)C3CCCO3)CC2)c(OC)c1 (centres undefined)	0
O=C(CCc1n[nH]c(=O)[nH]c1=O)Nc1cccc([N+](=O)[O-])c1	0
O=C(NCCOc1ccccc1)c1cccc(S(=O)(=O)N2CCN(Cc3ccccc3)CC2)c1	0
COc1ccc2c(C(c3ccccc3O)C3CCCN3S(=O)(=O)c3ccc(C)cc3)cn(C)c2c1 (centres undefined)	0
COc1cccc2c(NCc3ccccc3)nc(-n3c(N)nc4ccccc43)nc12	0
COc1ccccc1NC(=O)c1c(O)c2ccccc2[nH]c1=O	0
COc1cccc(C(O)c2nccn2Cc2ccccc2)c1OC (centres undefined)	0
CC(=O)OC(Cn1nc(C)cc1C)c1ccccc1 (centres undefined)	10.1	HuH7 TTR inh=0;TTR up confirm=0
COC(=O)CC1C(=O)NCCN1C(=O)OC(C)(C)C (centres undefined)	0
Nc1nc(-c2ccccc2)cn1/N=C/c1ccccc1	0
CC1CCN(C(=O)c2ccc(COc3ccccc3Cl)o2)CC1	0
Cc1ccc(NC(=S)Nc2cc(C)on2)cc1	0
CC(=C/c1ccc(C(C)C)cc1)/C=N/NC(=O)c1ccncc1	10	HuH7 TTR inh=0;TTR up confirm=0
Cc1cccc(C(=O)NC(=S)NC(C)c2ccccc2)c1 (centres undefined)	0
CC1=C(C(=O)N2CCOCC2)CC(CC(=O)NCCc2ccccn2)C(=O)N1CCC1=CCCCC1 (centres undefined)	0
Cc1ccccc1CC(=O)N1CCCC(CCC(=O)N2CCN(c3ccccn3)CC2)C1 (centres undefined)	11.5	HuH7 TTR inh=0;TTR up confirm=0
SMILES	TTR transcr act	others
CCCCNS(=O)(=O)c1ccc(Br)cc1N1CCC[C@H]1CO	0
CC(=O)c1ccc(NC(=O)Cn2nc(C)cc2C)cc1	10.2
COc1ccc(CN[C@@H]2CC[C@@]34CCCN3C(=O)CCC[C@H]4C2)cc1	0
COc1ccc(C(C)(C)C)cc1S(=O)(=O)NCC1CCCO1 (centres undefined)	0
NC(=O)C1CCN(c2ncc(Br)s2)CC1	0
CCC1(C)Cc2sc3c(=O)[nH]c(=S)[nH]c3c2CO1 (centres undefined)	17.9	HuH7 TTR inh=0;TTR up confirm=0
CC(C)(CNC(=O)CCC1CCCC1)CNC(=O)CCC1CCCC1	0
O=C(NCCc1ccccc1)C1CCCN(S(=O)(=O)c2cccc3nonc23)C1 (centres undefined)	10.0	HuH7 TTR inh=0;TTR up confirm=0
CC(=O)NC(Cc1ccccc1)P(=O)(O)O (centres undefined)	0
CO[C@H]([C@H](C)/C=C/N(C)C=O)[C@@H](C)C(=O)CC[C@H](C)[C@H](O)[C@H](C)[C@H]1OC(=O)/C=C/C(C)=C/C[C@H](O)C[C@@H]2C=CC[C@@H](C[C@H](OC)[C@@]3(CO3)[C@@H](OC)C[C@@H](OC)[C@@H]1C)O2	0
COc1cc(NC(=O)C/C(C)=N/NC(=O)C(=O)NCCO)c(OC)cc1Cl	0
Nc1cnccc1C(=O)O	10	HuH7 TTR inh=0;TTR up confirm=0
CCC(C)CCN1C(N(C)C)=NC[C@@H]1CC(C)C (some centres undefined)	12	HuH7 TTR inh=0;TTR up confirm=0
CCCCOc1ccc(NC(=O)CN2CCN(CC)CC2)cc1	24.3	HuH7 TTR inh=0;TTR up confirm=0
CCN(CC)CCNC(=O)C(=O)Nc1cc2c3c(c1)CC(=O)N3CCC2	0
O=c1[nH]c2ccccc2nc1N1CCOCC1	0
Cc1cc(C)n2nc(-c3cccc(Br)c3)cc2n1	0
COc1ccc(/C=N/n2c(C)nnc2C)c(OC)c1OC	10	HuH7 TTR inh=0;TTR up confirm=0
COc1cc(/C=C/C(=O)O)cc(S(=O)(=O)NCC2CCCO2)c1OC (centres undefined)	21.6	HuH7 TTR inh=0;TTR up confirm=0
Cc1ccc(NC(=O)OC2CC3CC2[C@H]2CCCCN2C3)cc1C (some centres undefined)	0
C=C(O[C@H]1[C@H](O)CC=C(C(=O)O)[C@@H]1O)C(=O)O	0
O=C(Cc1ccccc1)NCC(=O)OCC(=O)c1ccc(Cl)c([N+](=O)[O-])c1	46.3	HuH7 TTR inh=0;TTR up confirm=0
